Data published in ChEMBL document CHEMBL3988442, “University of Dundee, Small-Polar-MMV Screening Library” (2021).
In all, about 48,000 compounds went through this assay and about 13,000 (27%) showed an effect of 50% or more. The list shows a part of the results.

These compounds were tested on Wolbachia pipientis (assay: Anti-Wolbachia Cell-Based Screen). Details: 5 µM.
Format: functional
Parameters: scale not given: in the data most compounds retested in dose-response had high values

| SMILES | Percent Effect |
| --- | --- |
| CN(C)C(=O)Cc1ccc(NC(=O)NC2CCCCC2)cc1 | 10.45% |
| O=C(O)C(F)(F)F.O[C@@H]1CCN(CC2CCOC2)[C@H]1Cc1ccccc1 (some centres undefined) | -6.584% |
| COC(=O)c1ccc(Cl)c(NS(=O)(=O)c2cn(C)cn2)c1 | 1.86% |
| CN1CCCN(c2cnn(Cc3ccc(C(C)(C)C)cc3)c(=O)c2)CC1 | 10.83% |
| Cl.NCCCNS(=O)(=O)Cc1ccc(Br)cc1 | -40.39% |
| CC(C)c1noc(CN2CCN(C(=O)c3ccncc3F)CC2)n1 | 113.2% |
| CN(Cc1nnc2n1CCC2)S(=O)(=O)c1ccc(Br)cc1Cl | 10.86% |
| CCCc1noc(CCC(=O)N2CCCCC2Cn2cc(C)cn2)n1 (centres undefined) | 117.6% |
| Cc1cc(C(=O)N2CCC(Nc3cccnn3)CC2)no1 | 29.64% |
| Cc1nc(O)cc(C2CCN(C(=O)C(C)Cn3nc(C)nc3C)CC2)n1 (centres undefined) | -10.44% |
| O=C(c1cccn1Cc1cccs1)N1CCN(C2CC2)CC1 | 5.207% |
| COc1ccc(OC)c(CCNc2ncc(S(N)(=O)=O)s2)c1 | -19.79% |
| O=C(NC1CCN(c2nccs2)CC1)c1cccs1 | -6.975% |
| Cc1ccc(C(=O)N2CCC3(CCN3Cc3ccc(F)cc3)C2)cn1.O=C(O)C(F)(F)F (centres undefined) | 111.6% |
| Cc1csc([C@@H]2C[C@@H]3CCN(C(=O)c4cc(C)on4)C[C@H]3O2)n1 | 1.11% |
| Cc1nc2n(n1)CC(NCc1ccccc1OCC(=O)N(C)C)CC2 (centres undefined) | 1.473% |
| CCc1sc(-c2nnc(CNC(C)Cn3cc(C)cn3)o2)cc1C (centres undefined) | -3.595% |
| O=C(CCn1cccn1)NCCOc1ncc(Cl)cc1Cl | 81.6% |
| c1ccc(N2CCc3ncnc(C4CC4)c3CC2)nc1 | -3.177% |
| NC(=O)CN1CCCN(C(=O)c2ccn(-c3ccccc3)n2)CC1 | -8.836% |
| Cc1c[nH]c(CN(C)C(C(=O)O)c2c(F)cccc2OC(C)C)n1 (centres undefined) | 2.457% |
| CN(C)C(=O)c1cn[nH]c1C1CCCN1Cc1nccn1C.O=CO (centres undefined) | 83.24% |
| O=C(c1ccoc1)N1CCC2(CC1)C(=O)Nc1ccccc12 | 5.078% |
| CN(CC(N)=O)S(=O)(=O)c1ccc(F)cc1Cl | 0.3339% |
| CC(=O)c1csc(-c2csc(Cn3ccc(=O)[nH]c3=O)n2)c1 | -9.484% |
| CCOCC1CCN(C(=O)Nc2ccc3c(c2)CCCN3C)C1 (centres undefined) | -6.058% |

| SMILES | Percent Effect |
| --- | --- |
| O=C(NC1CCCC1)c1nc2c(o1)CN(C(=O)CCO)C2 | 3.342% |
| Cc1cccc(NS(=O)(=O)c2cc(C(=O)O)oc2C)c1 | -4.62% |
| CC(C)N1CCC(Cc2cncc(-c3ccccc3C(=O)O)n2)C1 (centres undefined) | 128.5% |
| Cc1nc2sccn2c1C(=O)N1CCc2c(nc(N(C)C)[nH]c2=O)C1 | 14.79% |
| CC1CCCCN1c1nc2c(c(=O)[nH]1)CCN(Cc1ccccc1F)C2 (centres undefined) | 109.6% |
| Cc1nc(CN2CCC3(CCCO3)CCC2=O)no1 (centres undefined) | 31.71% |
| Cc1ccoc1C(=O)N1C[C@@H](N2CCN(C)CC2)[C@H]2OCCC[C@H]21.O=C(O)C(F)(F)F.O=C(O)C(F)(F)F | -7.066% |
| CCn1nc(C)cc1C(=O)N1C[C@@H]2C[C@@H](c3nc(C)cs3)O[C@@H]2C1 | 100.8% |
| Cc1cnccc1Cn1ccnc1C1CCOC1 (centres undefined) | -17.66% |
| COC(=O)C(O)C1CCN(Cc2cccc(-n3cccn3)c2)CC1 (centres undefined) | 8.265% |
| COc1ccccc1Oc1ncccc1CNC(=O)C(O)C(F)(F)F (centres undefined) | -1.797% |
| Cc1ccnc(NC(=O)CSCc2cccnc2)c1 | -2.126% |
| COCCn1cc(NCc2c[nH]nc2C(C)(C)C)cn1 | 0.5813% |
| CSCc1nc(CNC(=O)c2cnn(C(C)C)c2)cs1 | -8.764% |
| CS(=O)(=O)N1Cc2nc(C(=O)NCc3ccccc3)oc2C1 | 1.051% |
| Cc1ccc(CNC2(Cc3cc(-c4ccccc4)on3)COC2)o1 | -15.57% |
| C=C1C(C)(C)[C@H]2CC[C@]1(C(=O)N1CCC(Cn3cc(CO)nn3)CC1)C2 | 87.91% |
| NC(=O)CC1CCCCN1C(=O)Cc1cccc(Br)c1 (centres undefined) | -22.53% |
| O=C(NC1CC1)c1cccc(Oc2ccc3nncn3n2)c1 | 135.1% |
| Cc1noc(C)c1C(=O)NCc1ccnc(OCC(F)(F)F)c1 | -2.057% |
| O=C(Cn1c(=O)oc2ccccc21)NCC(O)c1ccc2c(c1)CCO2 (centres undefined) | -5.514% |
| Cc1ccc2oc(C(=O)N3CCc4nnc(N(C)C)cc4C3)cc2n1 | -8.128% |
| CC(=O)NC1CCN(c2ncnc3c2c(C)nn3C)C1 (centres undefined) | -10.72% |
| CCc1nnsc1C(=O)N1CCOC(c2nc(C)n[nH]2)C1 (centres undefined) | 12.72% |
| CCCN1CCC(CC(=O)N(C)CC(=O)c2ccc(O)cc2)CC1 | -25.77% |
| CN1[C@H](CN2CCCC2)C[C@@H]2CN(C(=O)Cc3ccsc3)CC[C@@H]21.O=C(O)C(F)(F)F.O=C(O)C(F)(F)F | 88.77% |

| SMILES | Percent Effect |
| --- | --- |
| COc1ccc2c(c1)Cc1c-2nc(N)c(C#N)c1C1CCOC1 (centres undefined) | 55.98% |
| Fc1cccc2[nH]c(CN3CCc4cncnc4C3)nc12 | 8.027% |
| CC(=O)NCCNC(=O)CN1CCN(Cc2nccn2C)C(C)C1 (centres undefined) | 1.772% |
| CN(CCc1ccccc1)Cc1cc(C(=O)N2CCCC2(C)C)no1 | -2.856% |
| CSc1ccsc1C(=O)NS(=O)(=O)c1cnn(C)c1 | -33.43% |
| CNC(=O)NCC(=O)N(C)C(c1ccc(Cl)cc1)c1cccnc1 (centres undefined) | 108.8% |
| COc1ncc(C)cc1NC(=O)COCC(F)(F)F | -3.698% |
| O=C(Cc1cccnc1)N1CCC(OCc2ccccc2)CC1 | 5.712% |
| Cc1nc(CN(C)C(=O)Nc2cnn(CC3CCCO3)c2)cs1 (centres undefined) | -5.003% |
| COCC(=O)N1CC[C@@H](N2CCOCC2)[C@@H]1Cc1ccccc1 | -5.655% |
| Cc1ncsc1CCC(=O)NC1CCN(c2ccc(Cl)nn2)CC1 | -3.367% |
| Cc1csc(N(C)C(=O)C2CC(=O)N(c3ccccc3Cl)C2)n1 (centres undefined) | 9.936% |
| O=C(c1ccno1)N1C[C@@H](F)[C@@H](OCc2nc3ccccc3o2)C1 | 6.473% |
| CC(C(=O)Nc1ccnn1C(C)C)N1CCN(Cc2ccccc2)CC1 (centres undefined) | -23.16% |
| Cc1nccn1C1CCCN(C(=O)c2ccc(-n3cccn3)nc2)C1 (centres undefined) | 122% |
| CC(C)N1CCc2onc(Cn3cccn3)c2C1 | -7.292% |
| COC(=O)N1CCc2ccccc2C1C(=O)NCc1ccco1 (centres undefined) | 14.18% |
| Cc1cc(CN2CCN(C(=O)NCc3ccc(C)s3)CC2)no1 | 0.1424% |
| CCn1c(C2CCCN(Cc3ccc4ccccc4n3)C2)nn(C)c1=O (centres undefined) | 31.19% |
| CCN(Cc1ccc2c(c1)OCCO2)C(=O)NCc1nncn1CC | 99.19% |
| O=C(NCC1CCOCC1)[C@@H]1C[C@@H]2[C@@H](CCN2Cc2nccs2)O1.O=C(O)C(F)(F)F | 97.65% |
| CNc1cncc(C2CCCN2Cc2c[nH]cn2)n1 (centres undefined) | -2.81% |
| CC(=O)c1cn(CCC(=O)N[C@H](C(=O)O)C(C)C)c2ccccc12 | 14.47% |
| Cc1noc(C)c1C(=O)N1Cc2ncn(C)c2C(COCC2CC2)C1.O=C(O)C(F)(F)F (centres undefined) | 110.4% |
| Cc1cc(CN2CCC(CNC(=O)c3ccc(O)c(Cl)c3)C2)[nH]n1 (centres undefined) | 12.57% |
| COc1ccc(C(=O)N2CCC3(CCC(=O)N(C(C)C)C3)CC2)cc1C | 7.605% |

| SMILES | Percent Effect |
| --- | --- |
| O=C1COC2(CCN(Cc3ccccn3)CC2)CN1CC1CC1 | 3.205% |
| Cc1cc(F)ccc1S(=O)(=O)N(C)CC(N)=O | -0.8212% |
| Cc1ccc2nc(C)cc(C(=O)NCc3csc(N(C)C)n3)c2c1 | -3.48% |
| CCC(CO)N(Cc1ccccc1C)Cc1ccccc1C(=O)O (centres undefined) | -4.887% |
| Cn1nc2c(c1NC(=O)c1ccc(C3CCCN3C3CCC3)s1)CCC2 (centres undefined) | 91.78% |
| Cc1c(C(=O)N2CCC3(CCCN(CC4CC4)C3=O)C2)ccn1C (centres undefined) | -5.125% |
| O=C(CCCNC(=O)C1CCCO1)Nc1ccc(Cl)cc1 (centres undefined) | 123.9% |
| CCCn1ccnc1-c1nccn1CCn1cnnc1 | 87.43% |
| CCc1nc(C2CCCN2c2ncc(C(N)=O)cc2Cl)no1 (centres undefined) | -14.14% |
| COc1ccccc1CN1CC[C@]2(C[C@@H](OCC(=O)N(C)C)CO2)C1.O=C(O)C(F)(F)F | -8.079% |
| CCc1cccc(C)c1NC(=O)c1ccccc1N(C)S(C)(=O)=O | 89.09% |
| CC(=O)N1CC[C@H]2CC(=O)N(CCc3c[nH]cn3)CC[C@H]2C1 | 10.36% |
| CCN(CC)Cc1cn2c(n1)CN(C1CCOC1)CC2.O=C(O)C(F)(F)F.O=C(O)C(F)(F)F (centres undefined) | 96.5% |
| Cn1ccc(C(=O)N2CCc3[nH]nc(Nc4ccccc4)c3C2)n1 | 131.4% |
| CN1CCC(CNC(=O)c2ccc(O)nc2)c2ccccc21 (centres undefined) | -12.01% |
| c1ncn(CC2CCCCN2Cc2noc(C3CC3)n2)n1 (centres undefined) | -14.69% |
| O=C(CCn1c(=O)oc2ccccc21)NCC(O)c1ccccc1 (centres undefined) | 124.9% |
| Cc1ccc(NC2CCN(C(=O)CCc3ccco3)CC2)nn1 | -2.742% |
| CCC(C)C(=O)NCCCn1nc(C)cc1C (centres undefined) | 119.6% |
| O=C(CNC(=O)C1CC1)Nc1c(F)cccc1Oc1ccccc1 | -3.554% |
| COC[C@@]12CCO[C@@H]1CCN(C(=O)C1CCSCC1)C2 | -9.781% |
| Cn1cnc2c(-c3cccnc3)nc(C3CCN(S(C)(=O)=O)CC3)cc21 | -22.74% |
| CC(C)CNC(=O)Nc1ccc(CN2CCOC2=O)cc1 | -13.36% |
| CCSCCC(=O)Nc1ncn(Cc2cccnc2)n1 | -3.764% |
| Cc1oc(C)c(C(=O)N2CCN(Cc3cscn3)CC2)c1C | 159.3% |
| CCOCc1cnc2n1CCN(Cc1scnc1C)C2C.O=C(O)C(F)(F)F (centres undefined) | -10.4% |
